Laboratory results as given in publication PMC5540273 (PLoS ONE, 2017).

Legend:
Details in all cases: concentration: 1 μM, replicates: in singlicate; n = 1
[1] = test system: T1, ERK1
T1 construct: gene MAPK3

[2] = test system: T2, ERK2
T2 construct: gene MAPK1

[3] = test system: T3, ERK3
T3 construct: gene MAPK6

[4] = test system: T4, ERK4
T4 construct: gene MAPK4

[5] = test system: T5, ERK5
T5 construct: gene MAPK7

[6] = test system: T6, ERK8
T6 construct: gene MAPK15

[7] = test system: ERN1
[8] = test system: T7, FAK
T7 construct: gene PTK2

[9] = test system: FER
[10] = test system: FES
[11] = test system: FGFR1
[12] = test system: FGFR2
[13] = test system: FGFR3
[14] = test system: FGFR4
[15] = test system: FGR
[16] = test system: FLT1
[17] = test system: FLT3-autoinhibited
[18] = test system: FLT3
[19] = test system: FLT4
[20] = test system: FRK
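Also: KINOMEscan kinase panel screen.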

Row | Structure (SMILES) | %Inh [1] [%] | %Inh [2] [%] | %Inh [3] [%] | %Inh [4] [%] | %Inh [5] [%] | %Inh [6] [%] | %Inh [7] [%] | %Inh [8] [%] | %Inh [9] [%] | %Inh [10] [%] | %Inh [11] [%] | %Inh [12] [%] | %Inh [13] [%] | %Inh [14] [%] | %Inh [15] [%] | %Inh [16] [%] | %Inh [17] [%] | %Inh [18] [%] | %Inh [19] [%] | %Inh [20] [%]
1 | O=C(Nc1n[nH]c2nc(-c3cccc(O)c3)ccc12)C1CC1 [SB-711805] | 0 | 0 | 0 | 0 | 47 | 42 | 0 | 0 | 36 | 0 | 18 | 0 | 0 | 0 | 9 | 10 | 21 | 13 | 0 | 0
2 | N#CC1(c2cccc(C(=O)Nc3cccc(Oc4ccc5nc(NC(=O)C6CC6)sc5n4)c3)c2)CC1 | 0 | 0 | 0 | 0 | 0 | 29 | 0 | 17 | 22 | 0 | 92.7 | 95.3 | 70 | 70 | 88 | 98.5 | 16 | 96 | 100 | 98
3 | Nc1ncc(-c2ccc3nccc(-c4ccncc4)c3c2)cc1S(=O)(=O)N1CCCCC1 [GSK1693850] | 0 | 0 | 0 | 13 | 11 | 38 | 1 | 0 | 32 | 0 | 0 | 84 | 16 | 0 | 23 | 7 | 0 | 2 | 0 | 1
4 | Cc1cccc(Nc2nc(NCCN)ncc2C(N)=O)c1 [GSK1292139] | 0 | 0 | 79 | 33 | 0 | 0 | 16 | 5 | 49 | 0 | 0 | 0 | 0 | 0 | 49 | 7 | 15 | 13 | 0 | 0
5 | Cc1cc(-c2ccnc(Nc3cccc(C#N)c3)n2)cc(C)c1O [GSK1440913] | 0 | 0 | 75 | 1 | 0 | 99.1 | 0 | 0 | 7 | 28 | 0 | 54 | 27 | 14 | 37 | 27 | 12 | 48 | 15 | 60
6 | O=C(Nc1c(F)cccc1F)c1cc(C(=O)c2ccccc2F)c[nH]1 [GSK1326180] | 8 | 3 | 9 | 0 | 0 | 0 | 0 | 0 | 0 | 0 | 0 | 0 | 5 | 0 | 0 | 6 | 0 | 1 | 0 | 7
7 | COc1cc(Nc2nccc(N3CCC(NC(=O)Nc4ccc5c(c4)OCO5)C3)n2)cc(OC)c1OC (stereo not drawn) [GSK1379766] | 0 | 0 | 0 | 0 | 0 | 0 | 0 | 0 | 11 | 0 | 0 | 0 | 0 | 0 | 4 | 26 | 8 | 65 | 16 | 0
8 | Cc1cc(-c2c(-c3ccc(F)cc3)ncn2CCCN2CCOCC2)nc(N)n1 [SB-222517] | 4 | 21 | 0 | 0 | 0 | 6 | 0 | 0 | 16 | 35 | 20 | 0 | 0 | 0 | 9 | 0 | 0 | 27 | 0 | 0
9 | Cc1ccccc1CC(=O)N1CCc2cc(-c3cn(C)c4ncnc(N)c34)ccc21 [GSK2603346] | 0 | 0 | 0 | 0 | 0 | 30 | 1 | 0 | 17 | 0 | 0 | 14 | 8 | 0 | 22 | 59 | 0 | 51 | 29 | 2
